Bioassay records: PubChem BioAssay, The Scripps Research Institute Molecular Screening Center
S1P2 blocker: human S1P2 receptor antagonists, primary screen, cell-based; inhibition, % at 5 µM; cell-based S1P2 antagonist assay, inhibition at 5 uM; actives 0.21% (n = 97,000); Sphingosine 1-phosphate receptor 2 (Homo sapiens), O95136; in the data active = inhibition above about 45%;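 note: CRE beta-lactamase reporter cells expressing human S1P2 stimulated with S1P; 0% = agonist at EC80 alone and 100% = agonist plus reference antagonist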
Target sequence (O95136 whole entry, looked up): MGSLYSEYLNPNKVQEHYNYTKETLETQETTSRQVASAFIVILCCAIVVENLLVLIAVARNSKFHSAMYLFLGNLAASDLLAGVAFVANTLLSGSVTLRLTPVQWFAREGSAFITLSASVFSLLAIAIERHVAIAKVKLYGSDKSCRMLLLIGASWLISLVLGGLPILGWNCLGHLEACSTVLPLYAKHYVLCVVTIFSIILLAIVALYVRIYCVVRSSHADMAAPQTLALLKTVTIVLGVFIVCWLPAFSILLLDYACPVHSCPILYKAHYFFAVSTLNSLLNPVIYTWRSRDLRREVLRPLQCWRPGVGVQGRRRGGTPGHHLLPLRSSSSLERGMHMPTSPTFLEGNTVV
GALR2 blocker: GALR2 antagonists in receptor-expressing cells, primary screen; antagonist mode; Galanin receptor type 2 (Homo sapiens), O43603; actives 0.39% (n = 140,000); inhibition, % at 4 µM; in the data active = inhibition above about 27%;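 note: cells stimulated with galanin 1-16 at roughly its EC80; 0% = agonist challenge control and 100% = basal control without agonist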
S1P2 ag: S1P2 receptor agonists, primary screen, cell-based | actives 0.46% (n = 97,000) | activation, % at 4.5 µM | S1P2-expressing cell line, agonist reporter read-out | AID 729, 2007; in the data active = activation above about 16%;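 note: 0% = vehicle low control and 100% = maximal reference agonist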
GALR2 ag: GALR2 receptor agonists, primary screen, cell-based; GALR2-expressing cells, agonist activation read-out; actives 0.48% (n = 140,000); AID 803, 2007; activation, % (concentration not given with the values); Galanin receptor type 2 (Homo sapiens), O43603; in the data active = activation above about 5%, passing the limit was not always enough;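 note: 0% = vehicle buffer wells and 100% = reference agonist at full effect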
An asterisk follows results filed as active; . = no result shown. Rows were chosen to be rich in hits. Some 1.1% of all compounds tested hit in one or more screens of this group.

SMILES	S1P2 blocker	GALR2 blocker	S1P2 ag	GALR2 ag
CCOC(=O)c1ccccc1NC(=O)c1cccs1	0	-2	-5	0
Cc1ccc(Nc2nc3ccccc3nc2-n2nc(C)cc2C)cc1	10	-4	20*	2
COC(=O)[C@H]1CCCN1C(=O)Nc1cccc(Oc2c(F)c(F)c(F)c(F)c2F)c1	2	8	-4	14*
N#C/C(=C\c1ccc(-c2ccc(C(=O)O)cc2)o1)C(=O)NCC1CCCO1 (stereo not drawn)	.	0	.	-1
Cc1cccc(-c2nnn3c2nc(NCCc2ccc(S(N)(=O)=O)cc2)c2ccccc23)c1	.	18	.	4
COc1ccc(-c2cc(N)n(S(=O)(=O)c3c(F)c(F)c(F)c(F)c3F)n2)cc1OC	15	28*	6	-2
CCCC1=C(C(=O)OCC)C(c2ccc(OC)c(CSc3ccccn3)c2)C(C#N)=C(N)O1 (stereo not drawn)	.	-12	.	0
Cc1ccc(-n2c(SCC(=O)Nc3cc(C)on3)nc3c([nH]c4ccccc43)c2=O)cc1	-9	3	18*	2
CN(C)CCNC(=S)Nc1ccc(Br)cc1	.	8	.	0
CCn1c(C)nc2cc(C(=O)OC(C(F)(F)C(F)F)C(F)(F)C(F)F)ccc21	70*	7	-9	0
O=C(c1cc(NC(=O)C23CC4CC(CC(C4)C2)C3)cc(NC(=O)C23CC4CC(CC(C4)C2)C3)c1)N1CCCCC1	74*	13	-11	-2
COc1ccc2nc(Nc3nc4cc5c(cc4s3)OCO5)sc2c1	.	-6	.	6.8*
CCCCCCCCCCCCCCCC[n+]1cccc2ccccc21	.	11	.	-2
N=c1c(C(=O)NCc2ccc(F)cc2)cc2c(=O)n3ccccc3nc2n1CCCN1CCOCC1	.	-17	.	9.7*
Cc1cc(SCC(=O)c2cccs2)n2nc(C)c(-c3ccc(Cl)cc3)c2n1	.	10	.	-1
COc1cc2c(cc1C1NC(=S)NC(C)=C1C(=O)N(C)C)CCCC2 (stereo not drawn)	.	2	.	-2
CC(=O)c1nn(-c2cccc(Br)c2)cc1C(=O)c1ccc(Cl)cc1	.	-10	.	7.5*
N#CCSc1nc2cc(C(=O)N3CCC(C(N)=O)CC3)ccc2c2nc3ccccc3n12	-23	-8	37*	0
O=C(Nc1ccc2nc(-c3ccco3)c(-c3ccco3)nc2c1)NC1CC1	-28	7	-2	-1
Cc1ccc(CNC(=O)CSc2c3c(nc4cc(Cl)ccc24)CCCC3)o1	4	16	-11	-3
CCOC(=O)c1ccc(NC(=O)Nc2ccc(F)cc2)cc1	19	-6	22*	0
COc1cc(/C=N/Nc2cccc(C)c2)ccc1OC(=O)c1ccco1	.	22	.	-2
COc1ccc(-c2nn(-c3ccccc3)cc2/C=N/NC(=O)c2ccc(Br)o2)cc1	47*	-1	-5	-1
CCOC(=O)c1cc2c(=O)n3ccccc3nc2n(CC2CCCO2)c1=NC(C)=O (stereo not drawn)	-46	-20	26*	24*
CC(NC(=S)Nc1ccc(Cl)cc1)C(c1ccccc1)N1CCOCC1 (stereo not drawn)	.	5	.	-1
SMILES	S1P2 blocker	GALR2 blocker	S1P2 ag	GALR2 ag
CCS(=O)(=O)N1CCC(C(=O)NCCN2CCN(Cc3ccccc3)CC2)CC1	-2	-1	-8	6.2*
N=c1c(C(=O)NCc2ccc(F)cc2)cc2c(=O)n3ccccc3nc2n1Cc1cccnc1	-27	-9	21*	6
Cc1cccn2c(=O)c3cc(C(=O)NC4CCCC4)c(=N)n(C4CCCC4)c3nc12	.	0	.	5.0*
N#C/C(=C\c1ccc(Sc2nc3ccccc3[nH]2)o1)c1ccccc1	-22	6	-3	-2
COc1cccc(C2CC3(CC(C)(C)NC(=S)N3)Oc3cc(O)ccc32)c1 (stereo not drawn)	.	1	.	0
O=C(O)C1CCCN1C(=O)OCc1ccccc1 (stereo not drawn)	-15	0	-1	0
O=C(Nc1ccc2c(c1)OCCO2)C1CCN(C(=O)c2ccccc2)CC1	10	3	24*	-3
COCCCn1c(=N)c(C(=O)NC2CCCCC2)cc2c(=O)n3ccccc3nc21	-56	-26	32*	16*
C=CCn1c(=N)c(C(=O)NCCCOC)cc2c(=O)n3ccccc3nc21	-33	-3	30*	23*
CCCCCc1c(C)c(C#N)c2nc3ccccc3n2c1-n1ccnc1C	6	-10	1	-1
CCC(=O)c1cc2c(C)cc(=O)oc2c(C)c1OC(=O)C(C)C	.	16	.	-1
O=C(CSc1ccc(Cl)cc1)Nc1cccc(-c2nc3ccccc3[nH]2)c1	.	1	.	6.2*
Cc1cc(C)c(S(=O)(=O)N2CCCOC2CNC(=O)C(=O)NCCc2c[nH]c3ccccc23)c(C)c1 (stereo not drawn)	.	3	.	0
CC1CCN(C(=O)CCc2ccc(Oc3cc([N+](=O)[O-])cc([N+](=O)[O-])c3)cc2)CC1	.	-9	.	-1
N#CC(c1ccc(Cl)cc1)c1ccc2c(C(F)(F)F)cc(C(F)(F)F)nc2n1 (stereo not drawn)	69*	-10	-5	0
NC(=O)c1cc2ccc(O)cc2oc1=NCc1ccccc1	.	-47	.	45*
CN(C)c1ccc(NC(=O)c2cccc(N3C(=O)C4C5C=CC(C5)C4C3=O)c2)cc1 (stereo not drawn)	-2	47*	-4	-3
COc1ccc(-c2nnc3c4ccccc4c(C)nn23)cc1S(=O)(=O)N1CCN(CCO)CC1	-36	4	17*	-1
O=C(NCC1CCCO1)C1CC1(c1ccccc1)c1ccccc1 (stereo not drawn)	.	-18	.	0
Cc1ccc(SCC(=O)Nc2ccc(N3CCN(C)CC3)c(F)c2)cc1	9	-13	-5	7.8*
CCN(CC)S(=O)(=O)c1ccc(N2CCOCC2)c(NS(=O)(=O)c2cc(C(C)(C)C)ccc2C)c1	.	7	.	-1
Cc1cc(C(=O)O)c(=O)[nH]c1C	-13	-5	-6	0
Brc1ccc(C2=Nn3c(nnc3-c3ccncc3)SC2)cc1	-6	-2	-6	0
Cc1cc(C)c(S(=O)(=O)Nc2ccc(O)cc2)cc1C	-7	-1	65*	0
CC(C)OCCCNC(=O)c1c(N)n(/N=C/c2cccs2)c2nc3ccccc3nc12	-28	-18	18*	3
SMILES	S1P2 blocker	GALR2 blocker	S1P2 ag	GALR2 ag
CC1CC(C)CN(C(=O)COC(=O)CCc2nc3ccccc3c(=O)[nH]2)C1 (stereo not drawn)	.	-9	.	-1
Nc1nc(Cl)cc(N2CCC(c3cc(-c4ccc(Cl)cc4)n[nH]3)CC2)n1	82*	6	-9	-1
O=S1(=O)C=C(Sc2nc3cc(Cl)ccc3o2)c2ccccc21	94*	10	-11	-1
CC(NC(=O)CN1CCc2ccccc21)c1ccccc1 (stereo not drawn)	.	-12	.	0
Cc1cc(C(=O)NC(CC(C)C)C(=O)O)cc(C)c1[N+](=O)[O-] (stereo not drawn)	.	-2	.	-1
CN(C)c1ccc(/C=C/C(O)=C2/C(=O)N(C)C3(C)CC2c2ccccc2O3)cc1 (stereo not drawn)	69*	8	-2	4
O=C(CCn1c(=O)oc2ccccc21)NCc1cccs1	-20	7	-9	-3
Cc1cc(NC(=O)c2ccoc2C)no1	10	3	0	-2
CC(C)OCCCn1c(=NC(=O)c2ccncc2)c(C#N)cc2c(=O)n3ccccc3nc21	-54	-23	41*	12*
O=C(CCC1CCCCC1)NCc1ccccn1	.	0	.	2
